How the values were obtained:
[1] = inhibitors of PAF-induced NFkB signaling in CF airway cells, dose response, cell-based, uHTS hits, panel, cytotoxicity readout (AID 624344); details: CF bronchial epithelial cells, PAF-induced NFkB reporter inhibition, with PAF, run 1; at 79 µM (top of the series) unless noted
[2] = as above; details: CF bronchial epithelial cells, PAF-induced NFkB reporter inhibition, with PAF, run 2; at 79 µM (top of the series) unless noted

Compound	inhibition [1]	inhibition [2]
c1ccc2c(-c3ccc4nncn4c3)cncc2c1	92.3%	79%
CC(=O)NC(CC(C)C)C(=O)NC(Cc1ccccc1)C(=O)CCl (configuration not stated)	97.3%	104%
COc1ccc2c(c1)c(C(C)=O)c(C)n2-c1ccc(C(C)=O)cc1	89.8%	101%
C=C1C(=O)O[C@H]2C[C@H]1[C@@H](OC(C)=O)C/C(C)=C/CC/C(C)=C\CC[C@]2(C)O	107%	97.5%
Cc1ccc(C)c(S(=O)(=O)N(C(=O)c2ccncc2)c2ccc(OC(=O)c3ccncc3)cc2)c1	104%	118%
O=C(Nc1ccccc1)Nc1ncc([N+](=O)[O-])s1	108%	96.7%
CC(=O)Oc1c(Br)cc(N(C(C)=O)S(=O)(=O)c2ccccc2)c2ccccc12	72.3%	88.1%
NS(=O)(=O)c1ccc(CCNc2nn3c(-c4cccc(OC(F)(F)F)c4)cnc3s2)cc1	98.6%	102%
COc1cccc(Nc2ncnc3ccc(Br)cc23)c1	119%	105%
Cc1ccsc1CN(C)c1ncnc2ccc(-c3ccoc3)cc12	91.6%	93.8%
Cc1nnc(Sc2nc3ccccc3o2)c2ccccc12	98.3%	107%
C[C@H](CO)N1C[C@H](C)[C@@H](CN(C)C(=O)Nc2ccc3c(c2)OCO3)Oc2c(NC(=O)Nc3ccc(C(F)(F)F)cc3)cccc2C1=O	113%	105%
COc1ccc(-c2cc(C(F)(F)F)nc(S(=O)(=O)CCCC(=O)Nc3cccnc3Cl)n2)cc1OC	99.5%	99.1%
CC1=C(/C=C/C(C)=C/C=C/C(C)=C\C(=O)O)C(C)(C)CCC1	100%	71.7%
O=S(=O)(CC(CN1CCCC1)N1CCCC1)c1ccc2ccccc2c1 (configuration not stated)	96.4%	92.7%
Nc1ncnc(N2CCc3ccccc32)c1[N+](=O)[O-]	115%	103%
Cc1nc2c(O)c3c(c(O)c2nc1C)C1C=CC3CC1	114%	103%
CC1CCc2sc3ncnc(N4CCOCC4)c3c2C1 (configuration not stated)	112%	101%
COc1ccc(OC)c(C2CC(=O)c3c([nH]c(C(=O)OC(C)C)c3C)C2)c1 (configuration not stated)	51.7%	64.2%
CCOC(=O)c1c(-c2ccc(C)cc2)csc1NC(=O)c1ccc(N2C(=O)CCC2=O)cc1	30.1%	81.4%
CCCCCCc1cc2cc(S(=O)(=O)c3ccc(F)cc3)c(=O)oc2cc1O	103%	87.3%
COc1cc(O)c(CC=C(C)C)c(O)c1C(=O)CCc1ccc(O)cc1	112%	104%

Compound	inhibition [1]	inhibition [2]
O=C1C(=Cc2ccccc2[N+](=O)[O-])Cc2ccccc21	68.5%	106%
CC(=O)c1ccc(-c2cnc3c(NC=O)cc(-c4ccc(C(=O)NC5CC5)cc4)cn23)cc1	99.5%	104%
CCN1CCN(Cc2ccc(NC(=O)c3ccc(C)c(NC(=O)c4cc(-c5ccc(Br)cc5)n[nH]4)c3)cc2C(F)(F)F)CC1	102%	112%
CN(C)CCCN(C(=O)CCOc1ccccc1)c1nc2c(F)cccc2s1	99.3%	99.1%
O=C(NNc1ccccc1Br)C(O)(c1cccc(C(F)(F)F)c1)c1cccc(C(F)(F)F)c1	103%	104%
COc1cc2oc(=O)cc(-c3ccc(-c4ccc(N(C)C)cc4)cc3)c2c(OC)c1OC	54.9%	69.4%
COc1ccc(COc2cc(-c3cccc(OC)c3)nc3ccc(NC(=O)c4cccnc4)cc23)cc1	98.7%	95.2%
O=Nc1c(O)n(Cc2c(Cl)cccc2Cl)c2ccccc12	103%	115%
Cc1cccc(N2CCN(C(=O)CCn3c(=S)[nH]c4cc5c(cc4c3=O)OCO5)CC2C)c1 (configuration not stated)	109%	93.9%
O=c1cc(-c2ccccc2Cl)oc2cc(O)cc(O)c12	85.2%	93.7%
CCSc1nsc(NC(=O)Nc2cccc(OC)c2)n1	102%	113%
C=CCN1c2ccccc2[C@]23C[C@@H](C(=O)OC)N(C(=O)c4ccc(Br)cc4)C2=NC(C(=O)OC)=C(C(=O)OC)[C@H]13	115%	101%
COc1ccc(-c2cc(NC=O)c3ncc(-c4cc(OC)c(OC)c(OC)c4)n3c2)cc1	50.1%	53.5%
O=S(=O)(Nc1ccc(Cl)cc1NS(=O)(=O)c1ccccc1)c1ccccc1	114%	85.8%
CCOc1ccccc1N1CCN(C(=O)c2cc(-c3cc(OC)ccc3OC)nc3ccccc23)CC1	107%	104%
Cc1cccc(C(=O)N2[C@@H](C(C)C)COc3cc(Br)ccc3S2(=O)=O)c1	102%	93.6%
C/C=C/COC(=O)c1[nH]c2c(c1C)C(=O)CC(c1ccco1)C2 (configuration not stated)	106%	92.9%
CN(Cc1ccco1)c1ncnc2ccc(-c3ccoc3)cc12	114%	101%
CNc1ccc2ncc(-c3cccc(C(=O)N(C)C)c3)n2n1	111%	106%
O=C(Nc1ccc(F)cc1)Nc1ccc(N2CCCC2)c(S(=O)(=O)Nc2ccccc2Cl)c1	111%	89.3%
Cc1ccc(Nc2nc3nonc3[nH]c2=O)cc1Cl	118%	104%
C=CC[C@@H](CC(=O)N(CCO)Cc1ccccc1)C(=O)NC[C@H](OC(=O)[C@@H](CC=C)Cc1ccc(F)cc1)c1ccccc1	110%	102%

Compound	inhibition [1]	inhibition [2]
CCOC(=O)N1CCC(NC(=O)c2ccc3c(c2)N=C(C)c2c(C)ccc(C)c2S3)CC1	92.2%	115%
COc1cc(O)cc2cc3c(c(O)c12)C(=O)CC(C)(O)O3 (configuration not stated)	99.9%	108%
CN(c1cccc(Cl)c1)S(=O)(=O)c1cccc(C(=O)Nc2nc3ccccc3[nH]2)c1	102%	99.5%
O=C(COc1ccc(Cl)cc1)Nc1ncc([N+](=O)[O-])s1	115%	83.3%
Clc1ccccc1C1=Nn2c(nnc2-c2ccncc2)SC1	109%	100%
CCOc1ccc(Nc2ncnc3ccc([N+](=O)[O-])cc23)cc1	102%	107%
CC(=O)OC1CCC2(C)C(CCC3C4CC=C(C(C)=O)C4(C)OC(=O)CC32)C1 (configuration not stated)	99.2%	104%
C/C(=N/NC(=O)c1cccs1)c1ccc(NC(=O)COc2ccc(Cl)cc2)cc1	87%	72.9%
CCOC(=O)c1ccc(-n2[nH]c(-c3ccccc3)cc2=O)cc1	113%	93.3%
O=C(c1ccccc1)C1OC1C(=O)c1ccccc1 (configuration not stated)	101%	109%
CCC(Oc1ccccc1)C(=O)Nc1ncc([N+](=O)[O-])s1 (configuration not stated)	112%	98.9%
COc1ccc(-c2oc3ccc(-c4ccc(OC)nc4)cc3c2C#CC2(O)CCCCC2)cc1	103%	103%
Cc1ccc(S(=O)(=O)Nc2cccc3cccnc23)c([N+](=O)[O-])c1	101% [at 39.5 µM]	94.2% [at 39.5 µM]
Cc1[nH]nc2c1-c1nc3ccccc3nc1C(C)(C)C2	113%	99.3%
COc1ccc(-c2cc(=O)oc3cc(OC(=O)C4CCCCC4)ccc23)cc1	110%	101%
CC(=O)Oc1ccccc1C(=O)Oc1ccc(/C=N/n2cnnc2)cc1	106%	105%
CCN1CCN(Cc2ccc(NC(=O)c3ccc(C)c(NC(=O)c4cccc5[nH]ccc45)c3)cc2C(F)(F)F)CC1	84.6%	77.6%
O=C1NC(=S)N/C1=C\c1cccnc1	99.3%	99.2%
Brc1ccc2ncnc(NCc3ccco3)c2c1	109%	105%
Fc1ccccc1-c1csc(=Nc2cccnc2)n1CCCn1ccnc1	116%	94.9%
CNC(=O)c1ccc(NC(=O)C2CCN(c3ncnc4sc(C)c(C)c34)CC2)cc1	85.3%	72%
O=C(Nc1ccc([N+](=O)[O-])cc1)Nc1ccc(Cl)cc1F	109%	101%

Compound	inhibition [1]	inhibition [2]
CCCCCc1cc(O)c2c(C)cc(=O)oc2c1	112%	99.4%
Oc1ccc(C[C@H]2CNC(=S)N2CC2CCCN2C[C@H](Cc2ccc(O)cc2)N2C[C@H](Cc3ccc(O)cc3)N(CC3CCCCC3)C2=S)cc1 (some centres not stated)	101%	105%
CC(=O)c1ccc(Nc2ncnc3ccc(Br)cc23)cc1	91.3%	98.4%
Nc1nc(N)nc(-c2ccc(Cl)c(Cl)c2)n1	116%	101%
Cc1ccc(-c2onc3ccc(C(=O)/C=C/N(C)C)cc23)cc1	101%	113%
COc1ccc(-c2cnc3c(NC=O)cc(-c4ccc(C(=O)N5CCOCC5)cc4)cn23)cc1OC	106%	99%
COc1cccc(-c2cc(NC=O)c3ncc(-c4ccc(C(C)=O)cc4)n3c2)c1	84.6%	93.6%
c1cc(-c2nnc3sc(C4CCCCC4)nn23)ccn1	102%	109%
COC(=O)c1c(C)n(-c2ccc(OC)cc2)c2ccc(O)cc12	103%	94.9%
COc1ccc(C2=Nn3c(nnc3-c3ccncc3)SC2)cc1	81.7%	76.5%
Cc1cccc(N=c2oc3cc(O)ccc3cc2C(N)=O)c1	87.7%	80%
Cc1c(O)ccc2c(-c3ccccc3)cc(=O)oc12	105%	114%
CCCCNc1c(-c2cccc(-c3ccc(OC)cc3)c2)nc2ccc(C)cn12	98.7%	107%
O=C(CC12CC3CC(CC(C3)C1)C2)Nc1nncs1	105%	100%
O=C(CCl)N(Cc1cc(=O)[nH]c2ccccc12)c1ccccc1	68.3%	83.6%
CCC1=Nc2cc(C(=O)NCc3ccco3)ccc2Sc2ccc(C)cc21	99.5%	92.2%
C=C(c1ccc2nc(NC(=O)OC)[nH]c2c1)c1cccs1	101%	110%
COc1ccc(-c2csc(/C(C#N)=C\c3ccc(O)c([N+](=O)[O-])c3)n2)cc1OC	97.7%	102%
COc1ccc2[nH]c3c(c2c1)CCN1C(=O)C(CC(=O)NCCC2=CCCCC2)C[C@H](C(=O)N2CCCCC2)[C@@]31CCc1ccccc1 (some centres not stated)	104%	40.2% [at 39.5 µM]
Fc1ccc(Nc2ccnc(Nc3ccc(F)cc3)n2)cc1	113%	101%

Source: PubChem BioAssay
